Reference: PubChem BioAssay (EPA / NIEHS)
Calls of active or inactive are those of the source. The calls were made as follows: active = hit-call score of the fitted dose curve at least 0.9, where 1 is the maximum; inactive = score below 0.9.

Key:
[1] = read-out: Vascular endothelial growth factor receptor 2 (Homo sapiens) (UniProt P35968); assay: BSK_4H_VEGFRII: BioMAP Diversity Plus: 4H Assay for Vascular endothelial growth factor receptor 2 (VEGFR2) Biomarker Activity (AID 2283031); conditions: primary human endothelial cells (HUVEC); actives raise or lower the signal;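 as to AC50: cell-surface VEGFR2 protein level quantified by ELISA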
Outline: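 Measured by ELISA after 24 h of compound treatment: VEGFR2 on primary human umbilical vein endothelial cells, fitted in both directions relative to DMSO. Parallel cultures received SRB staining (560 nm) for overt cytotoxicity.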

[2] = read-out: Human Leukocyte Antigen - DR isotype (HLADR), HLA-DRA (gene 3122); assay: BSK_BE3C_HLADR: BioMAP Diversity Plus: BE3C Assay for Human Leukocyte Antigen - DR isotype (HLADR) Biomarker Activity (AID 2283032); conditions: primary human bronchial epithelial cells; actives raise or lower the signal
Outline: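 Signal came from an ELISA for HLA-DR in human bronchial epithelial primary cells harvested 24 h after treatment; gain- and loss-of-signal fitting used DMSO controls as reference.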

[3] = read-out: Vascular cell adhesion molecule 1 (VCAM1), VCAM1 (gene 7412); assay: BSK_4H_VCAM1: BioMAP Diversity Plus: 4H Assay for Vascular cell adhesion molecule 1 (VCAM1) Biomarker Activity (AID 2283033); conditions: primary human endothelial cells (HUVEC); actives raise or lower the signal
Outline: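 Endpoint derived from bidirectional fitting against DMSO controls of VCAM-1 ELISA signal in umbilical vein endothelial cells sampled at 24 h following treatment.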

[4] = read-out: Interferon-gamma inducible Protein 10 (IP10), CXCL10 (gene 3627); assay: BSK_BE3C_IP10: BioMAP Diversity Plus: BE3C Assay for Interferon-gamma inducible Protein 10 (IP10) Biomarker Activity (AID 2283034); conditions: primary human bronchial epithelial cells; actives raise or lower the signal
Outline: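 Using primary human bronchial epithelial cultures, the assay captures IP-10 by ELISA one day (24 h) after exposure. Parallel SRB staining of total protein flags overt cytotoxicity. Fits run bidirectionally relative to DMSO.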

[5] = read-out: Monokine induced gamma interferon (MIG), CXCL9 (gene 4283); assay: BSK_BE3C_MIG: BioMAP Diversity Plus: BE3C Assay for Monokine induced gamma interferon (MIG) Biomarker Activity (AID 2283035); conditions: primary human bronchial epithelial cells; actives raise or lower the signal
Outline: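 ELISA read-out of MIG in human lung bronchial epithelial primary cultures, 24 h post-dosing. Bidirectional curve fit vs DMSO baseline.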

[6] = read-out: Transforming growth factor beta 1 (TGFb1), TGFB1 (gene 7040); assay: BSK_BE3C_TGFb1: BioMAP Diversity Plus: BE3C Assay for Transforming growth factor beta 1 (TGFb1) Biomarker Activity (AID 2283036); conditions: primary human bronchial epithelial cells; actives raise or lower the signal
Outline: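 In this human primary bronchial epithelial system, an ELISA quantified TGF-b1 one day after dosing. Endpoint changes in either direction were fitted relative to DMSO.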

[7] = read-out: Plasminogen activator inhibitor-1 (PAI1), SERPINE1 (gene 5054); assay: BSK_BE3C_PAI1: BioMAP Diversity Plus: BE3C Assay for Plasminogen activator inhibitor-1 (PAI1) Biomarker Activity (AID 2283037); conditions: primary human bronchial epithelial cells; actives raise or lower the signal
Outline: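 PAI-1 biomarker levels in treated human bronchial epithelial cells are determined by ELISA at 24 h. Both increases and decreases relative to DMSO are fitted.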

[8] = read-out: urokinase plasminogen activator (uPA), PLAU (gene 5328); assay: BSK_BE3C_uPA: BioMAP Diversity Plus: BE3C Assay for urokinase plasminogen activator (uPA) Biomarker Activity (AID 2283038); conditions: primary human bronchial epithelial cells; actives raise or lower the signal
Outline: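 ELISA for uPA on human primary bronchial epithelial cultures 24 h post-treatment, gain or loss against DMSO. Parallel SRB staining (0.1% after 10% TCA fixation, 560 nm) assessed overt cytotoxicity.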

[9] = read-out: Urokinase-type plasminogen activator receptor (uPAR), PLAUR (gene 5329); assay: BSK_BE3C_uPAR: BioMAP Diversity Plus: BE3C Assay for Urokinase-type plasminogen activator receptor (uPAR) Biomarker Activity (AID 2283039); conditions: primary human bronchial epithelial cells; actives raise or lower the signal
Outline: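 A uPAR ELISA serves as the readout, taken 24 h after treating primary human bronchial epithelial cells. Responses in either direction are fitted against DMSO, which defines baseline activity.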

[10] = read-out: Interleukin-6 (IL6), IL6 (gene 3569); assay: BSK_CASM3C_IL6: BioMAP Diversity Plus: CASM3C Assay for Interleukin-6 (IL6) Biomarker Activity for (AID 2283040); conditions: primary human coronary artery smooth muscle cells; actives raise or lower the signal
[11] = read-out: Tissue plasminogen activator (tPA), PLAT (gene 5327); assay: BSK_BE3C_tPA: BioMAP Diversity Plus: BE3C Assay for Tissue plasminogen activator (tPA) Biomarker Activity (AID 2283041); conditions: primary human bronchial epithelial cells; actives raise or lower the signal
Outline: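 Bidirectional curve fitting relative to DMSO defined activity, with tPA detected by ELISA in chemically treated human bronchial epithelial primary cells at 24 hours.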

[12] = read-out: Interleukin-8 (IL8), CXCL8 (gene 3576); assay: BSK_CASM3C_IL8: BioMAP Diversity Plus: CASM3C Assay for Interleukin-8 (IL8) Biomarker Activity (AID 2283042); conditions: primary human coronary artery smooth muscle cells; actives raise or lower the signal;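 also: IL-8 protein level quantified by ELISA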
[13] = read-out: Human Leukocyte Antigen - DR isotype (HLADR), HLA-DRA (gene 3122); assay: BSK_CASM3C_HLADR: BioMAP Diversity Plus: CASM3C Assay for Human Leukocyte Antigen - DR isotype (HLADR) Biomarker Activity (AID 2283043); conditions: primary human coronary artery smooth muscle cells; actives raise or lower the signal;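 also: cell-surface HLA-DR protein level quantified by ELISA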
[14] = read-out: Macrophage colony-stimulating factor (MCSF), CSF1 (gene 1435); assay: BSK_CASM3C_MCSF: BioMAP Diversity Plus: CASM3C Assay for Macrophage colony-stimulating factor (MCSF) Biomarker Activity (AID 2283044); conditions: primary human coronary artery smooth muscle cells; actives raise or lower the signal;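 also: M-CSF protein amount quantified by ELISA after 24 h exposure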
[15] = read-out: Low-density lipoprotein receptor (LDLR), LDLR (gene 3949); assay: BSK_CASM3C_LDLR: BioMAP Diversity Plus: CASM3C Assay for Low-density lipoprotein receptor (LDLR) Biomarker Activity (AID 2283045); conditions: primary human coronary artery smooth muscle cells; actives raise or lower the signal;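 also: LDLR protein level on the cell surface quantified by ELISA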
[16] = read-out: Monocyte Chemoattractant Protein-1 (MCP1), CCL2 (gene 6347); assay: BSK_CASM3C_MCP1: BioMAP Diversity Plus: CASM3C Assay for Monocyte Chemoattractant Protein-1 (MCP1) Biomarker Activity (AID 2283046); conditions: primary human coronary artery smooth muscle cells; actives raise or lower the signal;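 also: MCP-1 level quantified by ELISA 24 h after dosing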
[17] = BSK_CASM3C_Proliferation: Cell Proliferation Assessment in the BioMAP Diversity Plus: CASM3C Assay (AID 2283047); conditions: primary human coronary artery smooth muscle cells;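 also: sulforhodamine B total protein stain as relative cell number at 560 nm; sub-confluent cells exposed 48 h before staining; fitted both ways against DMSO so gain or loss of cell number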
[18] = read-out: Monokine induced gamma interferon (MIG), CXCL9 (gene 4283); assay: BSK_CASM3C_MIG: BioMAP Diversity Plus: CASM3C Assay for Monokine induced gamma interferon (MIG) Biomarker Activity (AID 2283048); conditions: primary human coronary artery smooth muscle cells; actives raise or lower the signal;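 also: MIG protein level measured by ELISA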
[19] = read-out: serum amyloid A (SAA), SAA1 (gene 6288); assay: BSK_CASM3C_SAA: BioMAP Diversity Plus: CASM3C Assay for serum amyloid A (SAA) Biomarker Activity (AID 2283049); conditions: primary human coronary artery smooth muscle cells; actives raise or lower the signal;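 also: SAA protein level quantified by ELISA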
[20] = BSK_CASM3C_SRB: Viability Assessment in the BioMAP Diversity Plus: CASM3C Assay (AID 2283050); conditions: primary human coronary artery smooth muscle cells

Measured: AC50

O=C=NCCCCCCN=C=O
inactive: all assays above

c1ccc(C[n+]2cccc3ccccc32)cc1
active: [4] 30.2 µM
inactive: all other assays above

OC12N=C(c3ccccc3)SC1Cc1cc(Cl)ccc12 (stereo not given)
active: [3] 20 µM | [17] 30.1 µM
inactive: all other assays above

O=C1c2ccccc2C(=O)N1CCc1noc(-c2ccc(CN3CCCCCC3)s2)n1
active: [15] 27.1 µM
inactive: all other assays above

Cc1ccc(C(C)C)cc1
not listed: [4]
inactive: all other assays above

C[C@]12CC[C@@H]3c4ccc(O)cc4CC[C@H]3[C@@H]1CCC2=O
inactive: all assays above

CCN(CC)C(=O)c1cc(S(=O)(=O)Cc2ccccc2)c(N2CCC(c3ccccc3)CC2)cc1N(CC)CCN(C)C
active: [2] 8.48 µM | [3] 18.3 µM | [4] 10.9 µM | [5] 12.6 µM | [6] 9.99 µM | [7] 7.91 µM | [8] 10.3 µM | [9] 10.4 µM | [10] 0.7 µM | [11] 6.65 µM | [12] 24.8 µM | [13] 5.38 µM | [15] 0.138 µM | [17] 7.05 µM | [20] 27.1 µM
inactive: [1] | [14] | [16] | [18] | [19]

Cc1cc2c(cc1C(F)(F)F)N(C(=O)Nc1ccc(Oc3cccnc3C)nc1)CC2
active: [2] 5.03 µM | [4] 13.1 µM | [8] 11.7 µM | [13] 16.6 µM | [14] 30.6 µM | [15] 3.81 µM | [16] 28.3 µM | [17] 13.8 µM | [20] 26.3 µM
inactive: all other assays above

CCCOC(=O)c1cc(O)c(O)c(O)c1
active: [3] 2.01 µM | [17] 6.82 µM
inactive: all other assays above

Cc1occc1C(=O)Nc1ccc(C(=O)N2CCC(F)(F)/C(=C\C(=O)N3CCC(N4CCCCC4)CC3)c3ccccc32)cc1
active: [3] 9.44 µM | [15] 10.8 µM
not listed: [6]
inactive: all other assays above

CCCCCCCCCCCC[N+](C)(C)C
inactive: [1] | [10]
active: [2] 28.3 µM | [3] 26.8 µM | [4] 21.8 µM | [5] 33.1 µM | [7] 21.9 µM | [8] 31.6 µM | [9] 33.9 µM | [11] 15 µM | [12] 29.1 µM | [13] 14 µM | [14] 16.2 µM | [15] 21.2 µM | [16] 27.1 µM | [17] 12.9 µM | [18] 33.3 µM | [19] 26 µM | [20] 27.6 µM

Cc1cccc2ccccc12
inactive: all assays above

CCCCCCCCCCCCO
active: [1] 34 µM | [3] 30.5 µM | [4] 30.8 µM | [6] 30.1 µM | [10] 30.7 µM | [11] 24.8 µM | [12] 35 µM | [13] 31.5 µM | [14] 31.2 µM | [16] 34.7 µM | [17] 32.6 µM | [18] 31.3 µM | [19] 29.4 µM
inactive: [2] | [5] | [7] | [8] | [9] | [15] | [20]

CC(C)(c1cc(Br)c(O)c(Br)c1)c1cc(Br)c(O)c(Br)c1
inactive: [1] | [10] | [12] | [15] | [18] | [20]
active: [2] 7.25 µM | [3] 29.6 µM | [4] 6.45 µM | [5] 9.16 µM | [6] 5.15 µM | [7] 4.89 µM | [8] 9.34 µM | [9] 9.25 µM | [11] 3.37 µM | [13] 33.1 µM | [14] 19.1 µM | [16] 30.1 µM | [17] 32 µM | [19] 31.9 µM

CC[C@H](NC(=O)c1cc(F)ccc1NS(=O)(=O)c1cccc2cccnc12)c1ccccc1
active: [15] 7.05 µM
inactive: all other assays above

O=CCCCC=O
active: [2] 33.5 µM | [3] 31.5 µM | [7] 32.8 µM | [13] 30.2 µM | [17] 23.5 µM
inactive: all other assays above

CN1C(=O)N(c2ccccc2Br)Cc2cnc(Nc3ccc4c(c3)OCC(CO)O4)nc21 (stereo not given)
active: [2] 28.5 µM | [3] 15.2 µM | [5] 34.7 µM | [6] 20 µM | [7] 1.63 µM | [8] 5.91 µM | [9] 1.23 µM | [10] 20 µM | [11] 4.46 µM | [12] 14.3 µM | [13] 11.5 µM | [14] 5.62 µM | [15] 37.8 µM | [16] 9.73 µM | [17] 1.27 µM | [18] 32.3 µM | [19] 5.98 µM | [20] 20 µM
inactive: [1]

CC(=O)N1CCN(c2ccc(OC[C@H]3CO[C@](Cn4ccnc4)(c4ccc(Cl)cc4Cl)O3)cc2)CC1
active: [2] 33.3 µM | [3] 33.6 µM | [15] 2.94 µM | [17] 28 µM
not listed: [4] | [14]
inactive: all other assays above

O=C(O)c1ccccc1C(=O)OCc1ccccc1
not listed: [4]
inactive: all other assays above

COc1ccc2cc(S(=O)(=O)N[C@H](CC(=O)N[C@H](Cc3ccc(CN4[C@H](C)CCC[C@@H]4C)cc3)C(=O)N(C)C(C)C)c3ccc4c(c3)OCO4)ccc2c1
active: [2] 32.8 µM | [5] 33.5 µM | [7] 19.1 µM | [8] 14.6 µM | [9] 18.5 µM | [11] 7.92 µM | [13] 27.8 µM | [15] 0.966 µM | [17] 24.9 µM | [20] 19.1 µM
inactive: [1] | [3] | [6] | [10] | [12] | [14] | [16] | [18] | [19]

CCCCCCCCCCCO
active: [3] 20 µM | [17] 33.5 µM
not listed: [4]
inactive: all other assays above

CCCCOC(=O)c1ccc(O)cc1
not listed: [4]
inactive: all other assays above
